Assay [1] is described as follows: qHTS RealTime-Glo MT Cell Viability Assay in HepG2 cells - 40 hour (AID 1224870). Further: nearly all actives have a fitted effect of over 50% in size. In a few lines:
(§1)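 Real-time viability: cells seeded at 600 per well together with NanoLuc and cell-permeant prosubstrate, compounds added after 5 h incubation. Luminescence tracked at 0, 8, 16, 24, 32 and 40 h of exposure.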
(qHTS replaces the single test concentration by a dilution series.)

A short description of assay [2]: A CellTox Green Cytotoxicity Assay to monitor cytotoxicity in HEK293 cells - 40 hour (AID 1224871). Further: nearly all actives have a fitted effect of over 45% in size. Summed up:
(§2)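 HEK293 cells premixed with CellTox Green dye were seeded at 600 cells/well and left 5 h at 37 C/5% CO2 before pin transfer of 23 nL compound in DMSO. Fluorescence from dye bound to dead-cell DNA was read during 40 h treatment.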

Assay [3] in a line: qHTS RealTime-Glo MT Cell Viability Assay in HEK293 cells - 16 hour (AID 1224872). Further: nearly all actives have a fitted effect of over 50% in size. Further: potency means the concentration at half of the fitted maximal effect. In a few lines:
(§3)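 Luminescence generated by NanoLuc from substrate produced by living HEK293 cells served as the viability signal. Each value reflects the reading at its stated time point during continuous 40 h compound exposure at 37 C.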

Assay [4] can be described thus: qHTS RealTime-Glo MT Cell Viability Assay in HepG2 cells - 8 hour (AID 1224873). Further: nearly all actives have a fitted effect of over 55% in size. In a few lines:
as §1

A short description of assay [5]: qHTS RealTime-Glo MT Cell Viability Assay in HEK293 cells - 40 hour (AID 1224874). Further: nearly all actives have a fitted effect of over 50% in size. Further: potency means the concentration at half of the fitted maximal effect. Particulars: RealTime-Glo luminescence; max response: hits give low values. Summed up: (§4)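 HEK293 cells mixed with RealTime-Glo reagents (NanoLuc plus cell-permeant prosubstrate) at 600 cells/well, preincubated 5 h at 37 C/5% CO2, then given 23 nL compound in DMSO. Nonlytic luminescence from viable cells was read at 0, 8, 16, 24, 32 and 40 h.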

Assay [6] can be described thus: A CellTox Green Cytotoxicity Assay to monitor cytotoxicity in HEK293 cells - 24 hour (AID 1224875). Further: series mostly up to about 77 µM; nearly all actives have a fitted effect of over 45% in size. In a few lines:
as §2

Assay [7] is described as follows: A CellTox Green Cytotoxicity Assay to monitor cytotoxicity in HepG2 cells - 16 hour (AID 1224876). Further: nearly all actives have a fitted effect of over 45% in size. Summed up:
(§5)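 HepG2 cells were seeded together with the CellTox Green dye at 600 cells/well, left 5 h at 37 C/5% CO2, then given compounds in DMSO. Fluorescence from dye bound to dead-cell DNA was read repeatedly over 40 h of treatment at 37 C.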

A short description of assay [8]: qHTS RealTime-Glo MT Cell Viability Assay in HepG2 cells - 32 hour (AID 1224877). Further: nearly all actives have a fitted effect of over 55% in size. Summed up: (§6)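 Tox21 10K library screened in qHTS format on HepG2 cells carrying RealTime-Glo reagents. Compounds were added after a 5 h preincubation, and the luminescent signal from continuous culture was measured repeatedly during 40 h treatment.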
The nature of assay [9]: A CellTox Green Cytotoxicity Assay to monitor cytotoxicity in HepG2 cells - 24 hour (AID 1224878). Further: nearly all actives have a fitted effect of over 45% in size. In a few lines:
as §5

Assay [10] can be described thus: A CellTox Green Cytotoxicity Assay to monitor cytotoxicity in HepG2 cells - 40 hour (AID 1224879). Further: nearly all actives have a fitted effect of over 40% in size. Summed up:
as §5

A short description of assay [11]: A CellTox Green Cytotoxicity Assay to monitor cytotoxicity in HEK293 cells - 32 hour (AID 1224881). Further: nearly all actives have a fitted effect of over 40% in size. In a few lines: as §2
Assay [12] can be described thus: A CellTox Green Cytotoxicity Assay to monitor cytotoxicity in HepG2 cells - 0 hour (AID 1224882). Further: nearly all actives have a fitted effect of over 35% in size. In a few lines:
as §5

Assay [13] can be described thus: A CellTox Green Cytotoxicity Assay to monitor cytotoxicity in HepG2 cells - 32 hour (AID 1224883). Further: nearly all actives have a fitted effect of over 50% in size. In a few lines:
as §5

Assay [14] in a line: A CellTox Green Cytotoxicity Assay to monitor cytotoxicity in HEK293 cells - 8 hour (AID 1224884). Further: nearly all actives have a fitted effect of over 35% in size. In a few lines:
as §2

Assay [15] can be described thus: qHTS RealTime-Glo MT Cell Viability Assay in HEK293 cells - 24 hour (AID 1224886). Further: nearly all actives have a fitted effect of over 50% in size. Further: potency means the concentration at half of the fitted maximal effect. Summed up:
as §3

Assay [16] can be described thus: qHTS RealTime-Glo MT Cell Viability Assay in HEK293 cells - 8 hour (AID 1224887). Further: nearly all actives have a fitted effect of over 50% in size. Further: potency means the concentration at half of the fitted maximal effect. Summed up:
as §4

A short description of assay [17]: A CellTox Green Cytotoxicity Assay to monitor cytotoxicity in HEK293 cells - 16 hour (AID 1224888). Further: nearly all actives have a fitted effect of over 35% in size. Summed up:
as §2

Assay [18] can be described thus: qHTS RealTime-Glo MT Cell Viability Assay in HepG2 cells - 0 hour (AID 1224889). Further: nearly all actives have a fitted effect of over 50% in size. Summed up: as §6
The nature of assay [19]: qHTS RealTime-Glo MT Cell Viability Assay in HEK293 cells - 0 hour (AID 1224880). In a few lines: as §4
Assay [20] can be described thus: qHTS RealTime-Glo MT Cell Viability Assay in HepG2 cells - 16 hour (AID 1224885). Further: nearly all actives have a fitted effect of over 50% in size. In a few lines: as §6

SMILES strings stand for the structures. Where “and” joins values, the source holds several entries; their conditions need not be identical. Equal entries are not always repeated. A number with no mark means an inactive call. Inconclusive results are not listed. Calls of active or inactive are those of the source. The call rests on the fitted dose curve; in most records, active means well fitted curve in the direction sought with a large enough effect in the repeat runs; inconclusive means weak or mixed curves; inactive means no such curve, though single readings can be large; an effect the other way counts as inactive or inconclusive.

The record followed here is PubChem BioAssay (Tox21).
On the % scale 0 is the no-effect control and ±100 the full control effect.

`Cc1ccc(Cl)cc1Cl`: the Potency result in assay [1], in assay [2], in assay [3], in assay [4], in assay [6] and in assay [7] was “inactive” each time. In addition, the Potency entry in [8], in [9], in assay [10], in assay [11], in assay [12] and in assay [13] was “inactive” throughout. Besides, the Potency entry in assay [14], in [15], in assay [16], in [17] and in assay [18] was “inactive” throughout. In [5], the max response was 13.6%.
For the compound `NS(=O)(=O)c1ccc(C(=O)O)cc1`, the Potency entry in [1], in assay [2], in [3], in assay [4], in assay [6] and in assay [7] was “inactive” each time. Also, the Potency result in assay [8], in assay [9], in assay [10], in assay [19], in assay [11] and in assay [12] was “inactive” in each case. Besides, the Potency entry in [13], in [14], in assay [20], in assay [16], in assay [17] and in [18] was “inactive” in each case. Further, in [5], the max response is -0.921%.
For the compound `COc1ccc(CCN(C)CCCC(C#N)(c2cc(OC)c(OC)c(OC)c2)C(C)C)cc1OC` (stereo unspecified), the Potency entry in [1], in [2], in assay [4], in assay [6], in assay [7] and in assay [8] was “inactive” in each case. The Potency result in [9], in assay [19], in [12], in assay [13], in assay [14] and in [20] was “inactive” in each case. Besides, the Potency result in assay [17] and in assay [18] was “inactive” each time. The Potency in assay [3] is 10.7 µM (active); in [5] it was 23.9 µM (active); in assay [15], 21.3 µM (active); in [16], 21.3 µM (active).
For the compound `CC/C=C\CC/C=C/C(OCC)OCC`, the Potency result in assay [1], in assay [2], in [3], in assay [4], in assay [6] and in [7] was “inactive” in each case. The Potency entry in assay [8], in [10], in assay [19], in [11], in assay [12] and in assay [13] was “inactive” throughout. For the same compound, the Potency entry in assay [14], in assay [20], in assay [16], in [17] and in assay [18] was “inactive” each time. For the same compound, the max response in assay [5] was 11.7%.
Turning to `c1ccc([C@H]2CN3CCSC3=N2)cc1`, the Potency result in assay [1], in [2], in assay [3], in assay [4], in assay [6] and in [7] was “inactive” each time. Also, the Potency result in assay [8], in assay [10], in assay [19], in [11], in [12] and in [13] was “inactive” in each case. In addition, the Potency entry in [14], in assay [20], in assay [16], in [17] and in [18] was “inactive” each time. Besides, the max response in assay [5] is 3.46%.
Turning to `Nc1ccccc1S(=O)(=O)O`, the Potency result in assay [1], in [2], in assay [3], in assay [4], in assay [6] and in [7] was “inactive” each time. In addition, the Potency result in [9], in assay [10], in assay [19], in [11], in assay [12] and in assay [13] was “inactive” in each case. Also, the Potency entry in assay [14], in [20], in assay [15], in assay [16], in assay [17] and in [18] was “inactive” throughout. In addition, the max response in assay [5] was 0.0936%.
`COc1ccc2c(c1)c(CC(=O)OCC(=O)O)c(C)n2C(=O)c1ccc(Cl)cc1`: the Potency result in [1], in [2], in assay [3], in assay [4], in [6] and in [7] was “inactive” throughout. Further, the Potency entry in [9], in [10], in assay [19], in [11], in [12] and in assay [13] was “inactive” in each case. Moreover, the Potency result in assay [14], in assay [15], in [16], in assay [17] and in assay [18] was “inactive” in each case. The max response in [5] is 5.11%.
For `COCCc1ccc(OCC(O)CNC(C)C)cc1` (stereo unspecified), the Potency result in assay [1], in assay [2], in [3], in assay [4], in assay [7] and in assay [8] was “inactive” each time. The Potency entry in assay [10], in assay [19], in assay [11], in assay [12], in assay [13] and in assay [14] was “inactive” in each case. Besides, the Potency result in assay [20], in assay [15], in assay [16], in assay [17] and in [18] was “inactive” in each case. For the same compound, in [5], the max response was 1.31% and -8.11%.
On to `COC(=O)c1ccc(C)cc1C1=NC(C)(C(C)C)C(=O)N1` (stereo unspecified), for which the Potency result in [1], in assay [2], in assay [3], in assay [4], in assay [6] and in assay [7] was “inactive” in each case. Further, the Potency entry in assay [10], in assay [19], in [11], in [12], in assay [13] and in assay [14] was “inactive” each time. The Potency entry in [20], in assay [15], in assay [16], in assay [17] and in assay [18] was “inactive” throughout. Also, the max response in [5] was 5.2%.
Consider `O=C1NC(=O)[C@@]2(CCOc3ccc(F)cc32)N1`, for which the Potency entry in assay [1], in assay [2], in assay [3], in assay [4], in assay [7] and in assay [8] was “inactive” throughout. Besides, the Potency result in [9], in [10], in assay [19], in assay [11], in assay [12] and in assay [13] was “inactive” throughout. Moreover, the Potency result in assay [14], in [20], in assay [15], in assay [16], in assay [17] and in [18] was “inactive” in each case. Further, the max response in assay [5] is 10%.
`CCOC(=O)CC(C)=O`: the Potency result in assay [1], in assay [2], in [3], in [4], in assay [6] and in assay [7] was “inactive” in each case. Besides, the Potency result in [10], in [19], in [11], in [12], in [13] and in [14] was “inactive” in each case. In addition, the Potency result in assay [20], in [15], in assay [16], in assay [17] and in assay [18] was “inactive” each time. Further, in assay [5], the max response is 14.1%.
For `O=C1CCCN1C1CCCCC1`, the Potency result in assay [1], in [2], in assay [3], in [4], in assay [6] and in [7] was “inactive” in each case. Moreover, the Potency entry in assay [10], in assay [19], in [12], in [13], in assay [14] and in assay [15] was “inactive” in each case. Further, the Potency result in [16], in [17] and in assay [18] was “inactive” throughout. Besides, in assay [5], the max response was 6.98%.
With `CC1(C)CO[C@@H](CC(=O)O)CN1`, the Potency result in assay [1], in [2], in [3], in assay [4], in assay [6] and in assay [7] was “inactive” each time. Besides, the Potency entry in assay [9], in assay [10], in assay [19], in [11], in [12] and in assay [13] was “inactive” in each case. Besides, the Potency entry in [14], in assay [20], in assay [15], in assay [16], in [17] and in [18] was “inactive” in each case. The max response in assay [5] was 4.58%.
For `N=C(N)c1ccc(OCCCOc2ccc(C(=N)N)cc2)cc1`, the Potency entry in assay [1], in assay [2], in assay [3], in assay [4], in assay [6] and in [7] was “inactive” each time. In addition, the Potency result in assay [10], in assay [19], in assay [11], in [12], in assay [13] and in assay [14] was “inactive” throughout. Further, the Potency entry in assay [20], in [15], in assay [16], in [17] and in [18] was “inactive” in each case. Moreover, the max response in [5] was 1.81%.
Take `NC(=O)c1ccc(N)cc1`: the Potency result in [1], in [2], in assay [3], in assay [4], in assay [6] and in assay [7] was “inactive” each time. Also, the Potency entry in assay [9], in [10], in assay [19], in assay [11], in assay [12] and in assay [13] was “inactive” in each case. The Potency result in assay [14], in assay [16], in assay [17] and in assay [18] was “inactive” throughout. The max response in assay [5] is -2.31%.
